GSIS activator – GLuc luminescence reporter in INS-1E cells, primary screen for activators of glucose-dependent secretion of insulin. hit rate 0.61% among 370,000. activation, % at 16.6 µM. INS-1E GLuc reporter insulin secretion, 2-3 h. AID 743287;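 active = lowest replicate activation of at least 40%, so every replicate reaches that level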;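 note: 0% = median of neutral control wells and 100% = median of IBMX positive control wells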
Statin myotox sup – suppressors of simvastatin-induced myotoxicity in C2C12 myotubes. AID 602340. hit rate 0.78% among 330,000. ATP luminescence, 48 h; scaled: DMSO 0, geranylgeraniol control 100. rescue of ATP level, % at 7.49 µM;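 active = mean ATP rescue above about 67%, or every replicate alone reaching that limit, limit read from the data, passing the limit was not always enough; inconclusive = no clear call, values can overlap the other calls; inactive = mean under the limit and some replicate under it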;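 note: myotubes were challenged with 10 µM simvastatin during compound exposure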
miR122 inh – inhibitors of miR-122 in Huh7 cells | hit rate 0.3% among 340,000 | Huh7 miR-122 Renilla luciferase sensor, 48 h; neutral wells = 0, positive control = 100 | AID 602342 | activation (reporter increase), % at 12.5 µM;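 active = mean replicate activation score at least 90 and every replicate individually at or above 90; inconclusive = only one of the two criteria met; inactive = neither criterion met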;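 note: higher luciferase means less miR-122 activity so hits act as miR-122 inhibitors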
HIV Env fusion – inhibitors of HIV Env-mediated cell fusion. hit rate 1.1% among 360,000. HeLa-JRFL Env/CEM21 cell fusion, luciferase. inhibition, % at 12.3 µM;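 active = mean replicate inhibition score of at least 50 and every replicate individually at or above 50; inconclusive = only one of the two criteria met; inactive = mean below 50 and not all replicates reaching 50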;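 note: 0% = plate neutral controls and 100% = maraviroc near 300 nM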
EWS-Fli block – blocks EWS/Fli oncoprotein-driven transcription; inhibition, % at 12.6 µM; A673 NR0B1-luciferase reporter, viability-normalised; hit rate 0.67% among 350,000; AID 651661;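 active = mean inhibition of at least 50% after viability correction, with every replicate also passing that limit; inconclusive = mean reaches 50% but only one of two replicates passes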;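 note: firefly luciferase signal divided by Alamar Blue viability fluorescence both relative to DMSO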
PAX8 reporter – lowers PAX8-driven luciferase in RMG-I cells. RMG-I TPO-luciferase reporter, SteadyGlo, 24 h. inhibition, % at 12.6 µM. hit rate 1.2% among 360,000. AID 652154;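 active = mean replicate inhibition at least 60% with every replicate also reaching 60%; inconclusive = only one of the two criteria is met; inactive = mean below 60% and not all replicates reaching 60%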;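 note: luciferase light reporting Pax8 driven TPO promoter activity; plate controls were median of neutral control wells for no effect and mitoxantrone controls for full effect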
* hit, by the source's call; ? = inconclusive; . = not tested or not shown; [ ] = another dose, or the depositor's remark. This is a sample that favours compounds with a hit; in the whole collection about 3.1% have one here.

SMILES | GSIS activator | Statin myotox sup | miR122 inh | HIV Env fusion | EWS-Fli block | PAX8 reporter
N#C[C@H]1[C@@H](c2ccccc2-c2ccccc2F)[C@@H](CO)N1C(=O)C1CCOCC1 | 6 | . | . | . | -1 | 4
CCOc1ccc(CCNC(=O)COC(=O)COc2ccc(Cl)cc2)cc1OCC | 45* | . | . | -8 | 2 | -18
C[C@H]1CN([C@@H](C)CO)C(=O)c2c(c3ccccc3n2C)-c2ccccc2CO[C@H]1CN(C)S(=O)(=O)c1ccc([N+](=O)[O-])cc1 | 9 | . | . | . | 8 | 91*
Cc1ccc(S(=O)(=O)N(C)C[C@@H]2Oc3cc(C#Cc4ccncc4)ccc3S(=O)(=O)N([C@H](C)CO)C[C@H]2C)cc1 | 7 | -26 | 15[16.7 µM] | . | 46 | 106*
COc1ccccc1NC(=O)N[C@@H]1CC[C@H](CC(=O)N[C@H](C)c2ccccc2)O[C@@H]1CO | 2 | 15 | . | 75*[16.7 µM] | -5 | 3
COCCCn1c(C(=O)Nc2ccc3c(c2)OCO3)cc2c(=O)n3cccc(C)c3nc21 | -2 | -122 | 3 | 64* | 24 | 2
Cc1cc(N2CCN(C(c3ccccc3)c3ccccc3)CC2)n2ncnc2n1 | -13 | 58 | 2 | -32 | . | 13
COc1ccc(NC(=O)N(C)C[C@@H]2Oc3ccc(NS(=O)(=O)c4cccs4)cc3C(=O)N([C@H](C)CO)C[C@H]2C)cc1 | 5 | -36 | -2[16.7 µM] | . | -9 | .
COC(=O)c1sc(N)c(C(=O)OC)c1Cn1ncc(Cl)c(Cl)c1=O | -3 | 9 | . | 2 | 13 | 63*
COc1ccc([C@H]2CC(=O)C=C(c3ccc(F)nc3)C2)cc1OC | . | 90* | -1 | -28 | -3 | 3
Cc1ccc(S(=O)(=O)N(C)C[C@@H]2Oc3cc(C4=CCCC4)ccc3S(=O)(=O)N([C@@H](C)CO)C[C@H]2C)cc1 | 9 | -143 | -23[16.7 µM] | 58*[16.7 µM] | 10 | 71*
O=C(C[C@H]1CC[C@@H]2[C@H](COC[C@H](O)CN2Cc2cc(F)ccc2F)O1)NCc1ccc(F)cc1 | -1 | -16 | 3[16.7 µM] | . | -48 | -7
CO[C@@H]1CN(C)C(=O)c2cc(NS(C)(=O)=O)ccc2OC[C@@H](C)N(CC2CCOCC2)C[C@@H]1C | 13 | -14 | . | -14[16.7 µM] | -3 | -7
COc1ccc(NC(=O)N(C)C[C@@H]2OCCCC[C@H](C)Oc3ccc(NS(=O)(=O)c4cn(C)cn4)cc3C(=O)N([C@H](C)CO)C[C@H]2C)cc1 | 10 | . | 7[16.7 µM] | 6[16.7 µM] | 0 | -19
COc1ccc(S(=O)(=O)N(C)C[C@H]2Oc3ccc(NC(=O)C4CCCCC4)cc3C(=O)N([C@@H](C)CO)C[C@H]2C)cc1 | -1 | -24 | 31[16.7 µM] | -13[16.7 µM] | 6 | .
COc1cccc(Nc2nc(N)nc(CCl)n2)c1 | -12 | . | -4 | 9 | 59* | 97*
C[C@@H]1CN([C@@H](C)CO)C(=O)c2cccc(NC(=O)Nc3ccccc3)c2O[C@@H]1CN(C)Cc1ccc(C(=O)Nc2ccccc2N)cc1 | -6 | -115 | 140*[16.7 µM] | -125[16.7 µM] | 49 | 68*
COc1ccc(NC(=O)c2cc(C3CCCCN3C(=O)Cc3ccc(N(C)C)cc3)on2)c(C)c1 (stereo not drawn) | 1 | 0 | 8 | . | -7 | 2
O=C(Cc1ccccc1)N1CC[C@@H]2[C@@H](CO)Nc3ccc(-c4cccc(F)c4)cc3[C@@H]21 | 2 | -5 | 109*[16.7 µM] | . | 15 | -8
CC(C)OCC(O)CN (stereo not drawn) | . | 97* | -2 | -19 | . | 1
CCOC(=O)C1=C(C)N=C2c3ccccc3C(=O)C2C1c1ccc(Cl)cc1 (stereo not drawn) | . | . | . | 84* | . | .
COc1ccc(NC(=O)C2CCCN(CCCc3ccccc3)C2)cc1OCC(C)C (stereo not drawn) | 38 | 1 | -10 | 37 | 61* | 40
c1ccc(Oc2ccccc2-c2cc(NCCc3cccnc3)n3nccc3n2)cc1 | 53* | -1 | 0 | 0 | 0 | -14
CCCCCCn1c(SCC(=O)OC)nc2c1c(=O)[nH]c(=O)n2C | . | -6 | -2 | 12 | 1 | -1
CC1Cc2nc(SCC(=O)NCc3ccccc3)n(Cc3ccccc3)c(=O)c2S1 (stereo not drawn) | -27 | 0 | 14 | 72* | 0 | 17
SMILES | GSIS activator | Statin myotox sup | miR122 inh | HIV Env fusion | EWS-Fli block | PAX8 reporter
COCCOC(=O)N1C(=O)[C@@]2(c3cc(C#CC4(O)CCCCCC4)ccc31)[C@H](c1ccccc1OCCO)N1[C@H](c3ccccc3)[C@H](c3ccccc3)OC(=O)[C@H]1[C@@H]2C(=O)N1CCc2cc(OC)c(OC)cc2C1 | . | . | . | 2[16.7 µM] | 9 | .
CCOC(=O)c1nc2nc(-c3cccs3)cc(C(F)(F)F)n2n1 | 63* | -4 | 0 | -7 | . | -2
O=C1OCC2=C1C(c1ccc3c(c1)OCO3)c1cc3c(cc1O2)OCO3 (stereo not drawn) | 5 | . | . | 34 | 39 | -2
CC(=O)C[C@H]1c2cc(C(F)(F)F)ccc2S(=O)(=O)N1C1CCCCC1 | -24 | 0 | 118* | -11 | 9 | 6
C[C@H]1CN([C@@H](C)CO)C(=O)c2cc(NS(=O)(=O)c3cccs3)ccc2O[C@@H]1CN(C)S(=O)(=O)c1ccc(F)cc1 | -4 | . | -3[16.7 µM] | -9[16.7 µM] | 0 | .
COc1ccc(S(=O)(=O)Nc2ccc(S(=O)(=O)N3CCCCC3)cc2)cc1C | -1 | 5 | 251* | -104 | . | .
C[C@H](C(=O)N(C)C[C@@H]1OCc2ccccc2-c2ccccc2C(=O)N([C@H](C)CO)C[C@@H]1C)c1ccccc1 | -17 | -13 | . | 57*[16.7 µM] | 1 | 9
C[C@H](CO)N1C[C@H](C)[C@H](CN(C)C(=O)CCCN(C)C)OCCCC[C@H](C)Oc2ccc(NC(=O)Cc3ccccc3)cc2C1=O | 11 | . | -1[16.7 µM] | -3[16.7 µM] | -14 | -5
C[C@H](CO)N1C[C@H](C)[C@H](CN(C)S(=O)(=O)c2cccs2)Oc2ccc(NC(=O)Nc3ccc(C(F)(F)F)cc3)cc2CC1=O | -34 | 36 | -14[16.7 µM] | 61*[16.7 µM] | 56* | 15
C=CC[C@@H](CC(=O)N(CCO)Cc1ccccc1)C(=O)NC[C@@H](OC(=O)[C@@H](CC=C)Cc1ccc(F)cc1)c1ccccc1 | -36 | 0 | -1 | 26 | 4 | 42
O=C(NCc1cc(F)cc(F)c1)[C@@H]1[C@@H](CO)[C@@H]2Cn3c(cccc3=O)[C@H]1N2C(=O)c1cnccn1 | 15 | -12 | . | 4[16.7 µM] | -2 | .
O=C(C[C@H]1C[C@H]2c3cc(NC(=O)Cc4ccncc4)ccc3O[C@H]2[C@@H](CO)O1)NCc1ccccc1 | 4 | -3 | 1[16.7 µM] | 2[16.7 µM] | 4 | 30
COc1ccc(C(=O)Nc2cccc3cccnc23)cc1OC | 4 | 1 | -3 | . | -60 | .
COC(=O)C(CC(C)C)Oc1ccc2c(C)cc(=O)oc2c1 (stereo not drawn) | . | . | 152* | -7 | . | -9
FC(F)C(F)(F)Oc1cccc(Nc2nccn3c(-c4cccc5cccnc45)cnc23)c1 | -4 | -28 | -5 | -9 | 0 | -12
Cc1ccccc1-c1cnc2c(c1)C(=O)N([C@H](C)CO)C[C@H](C)[C@H](CN(C)C(=O)c1ccncc1)O2 | 22 | 6 | -1[16.7 µM] | 4[16.7 µM] | -37 | .
COC(=O)c1cc(S(=O)(=O)NCC2CCN(Cc3ccc(C)cc3)CC2)c[nH]1 | 9 | -4 | -5 | -3 | . | 7
C[C@H]1CN([C@@H](C)CO)C(=O)c2cccc(NS(=O)(=O)c3cccs3)c2O[C@@H]1CN(C)CC1CC1 | 6 | -1 | 0[16.7 µM] | -16[16.7 µM] | 0 | -36
CC(C)CCN(N=O)[C@@H](Cc1ccccc1)CN(N=O)[C@@H](Cc1ccccc1)CN(C)N=O | -32 | -16 | . | 93* | 16 | -17
C[C@H](O)[C@@H]1C(=O)N2CCc3c([nH]c4cccc(-c5ccccc5)c34)[C@@H]2C[C@@H]1N(C)C(=O)NC1CCCCC1 | -8 | . | . | 61* | 43 | ?
CS(=O)(=O)Nc1ccccc1C(=O)NCCSc1ccc(Cl)cc1 | -34 | -11 | 6 | 7 | 10 | 11
O=C(NNc1ccc([N+](=O)[O-])cc1)C12CC3CC(CC(C3)C1)C2 | -11 | -18 | 9 | 69* | . | .
COc1ccc(C(=O)NN(C)c2nc(C(F)(F)F)nc3ccccc23)cc1 | -45 | . | . | -70 | 56* | 94*
COc1ccc(S(=O)(=O)N(C)C[C@H]2Oc3c(NC(=O)Nc4ccc(C(F)(F)F)cc4)cccc3C(=O)N([C@@H](C)CO)C[C@H]2C)cc1 | -19 | -29 | -16[16.7 µM] | 108*[16.7 µM] | 15 | 106*
O=C(NCCC1CCCCN1S(=O)(=O)c1ccc(Cl)cc1)C(=O)NCc1ccncc1 (stereo not drawn) | -6 | -1 | -11 | . | 11 | 97*

Screening results as filed in PubChem.
